# Where “and” joins values, the source holds several entries; their conditions need not be identical. Identical values can stand only once. Records with an inconclusive call do not appear. A call without a number means that no potency is given here. More than one record can exist for a structure, and the calls need not agree. Calls of active or inactive are those of the source. Unless noted, the call rests on the fitted dose curve; in most records, active means well fitted curve in the direction sought with a large enough effect in the repeat runs; inconclusive means weak or mixed curves; inactive means no such curve, though single readings can be large; an effect the other way counts as inactive or inconclusive.
# Tests used:
# [1] = qHTS assay to identify small molecule agonists of the vitamin D receptor (VDR) signaling pathway - cell viability counter screen (AID 743224); further: nearly all actives have a fitted effect of over 50% in size; further: potency means the concentration at half of the fitted maximal effect
# Outline: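 VDR-bla cells, 4 h after plating, exposed to compounds for 16 h at 37C; viability then read in the same wells as CellTiter-Glo luminescence after 30 min at room temperature, following the bla FRET read.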
# [2] = qHTS assay to identify small molecule antagonists of the vitamin D receptor (VDR) signaling pathway - cell viability counter screen (AID 743225); further: nearly all actives have a fitted effect of over 50% in size; further: potency means the concentration at half of the fitted maximal effect
# Outline: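 Cells (VDR-UAS-bla HEK 293T) are plated, rested 4 h at 37C, dosed with compound and 3 nM final 1-alpha,25-dihydroxy vitamin D3, and incubated 16 h. Viability is taken from CellTiter-Glo luminescence in the reporter wells.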
# [3] = qHTS assay to identify small molecule agonists of the NFkB signaling pathway - cell viability counter screen (AID 1159515; calls by dose curve; further: nearly all actives have a fitted effect of over 55% in size; further: potency means the concentration at half of the fitted maximal effect)
# Outline: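 NFkB-bla ME-180 cells, 2,000/well, plated overnight at 37 C; compound added for 5 hr at 37 C. Viability read in the same wells as the bla reporter, by CellTiter-Glo luminescence after 30 min at room temperature.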
# [4] = qHTS assay to identify small molecule agonists of the endoplasmic reticulum stress response signaling pathway - cell viability counter screen (AID 1159517; calls by dose curve; further: nearly all actives have a fitted effect of over 50% in size; further: potency means the concentration at half of the fitted maximal effect)
# Outline: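 Cells, HeLa ESRE-bla; density, 1,500/well; dosing, 5 hr at 37 C, 5% CO2; readout, CellTiter-Glo luminescence after 30 min RT.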
# [5] = qHTS assay to identify small molecule antagonists of the retinoid-related orphan receptor gamma (ROR-gamma) signaling pathway - cell viability counter screen (AID 1159520); further: nearly all actives have a fitted effect of over 50% in size; further: potency means the concentration at half of the fitted maximal effect
# Outline: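 Cytotoxicity was read from cellular ATP (CellTiter-Glo luminescence) after 16 hr at 37 C with 1 uM doxycycline induction. The inducer was added 2 hr after compound transfer to Tet-on ROR gamma CHO cells.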
# [6] = molecular target: Nuclear receptor ROR-gamma (Homo sapiens) (UniProt P51449); test: qHTS assay to identify small molecule antagonists of the retinoid-related orphan receptor gamma (ROR-gamma) signaling pathway (AID 1159521; further: nearly all actives have a fitted effect of over 50% in size; further: potency means the concentration at half of the fitted maximal effect)
# Outline: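 RORγ antagonism is scored from reduced reporter luminescence in Tet-on CHO cells. Induction used 1 uM final doxycycline hyclate for 16 h at 37 C, following a 2 h compound exposure.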
# [7] = qHTS assay to identify small molecule agonists of the AP-1 signaling pathway - cell viability counter screen (AID 1159525; calls by dose curve; further: nearly all actives have a fitted effect of over 55% in size; further: potency means the concentration at half of the fitted maximal effect)
# Outline: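 Luminescent ATP readout (Cell Titer Glo, 30 min RT), normalised to DMSO and tetra n-octyl ammonium bromide controls. Cells were ME-180 AP-1-bla in 0.5% dialyzed FBS Opti-MEM, with a 5 h, 37 °C compound exposure.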
# [8] = qHTS assay to identify small molecule agonists of the RXR signaling pathway - cell viability counter screen (AID 1159529); further: nearly all actives have a fitted effect of over 50% in size; further: potency means the concentration at half of the fitted maximal effect
# Outline: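 Cell viability is measured by CellTiter-Glo luminescence, 30 min at room temperature, in wells already read for beta-lactamase. Engineered HEK 293T cells (RXR-alpha-UAS-bla) are dosed 16 hr at 37 C. Tetraoctyl ammonium bromide serves as positive control.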
# [9] = qHTS assay to identify small molecule antagonists of the retinoid acid receptor (RAR) signaling pathway - cell viability counter screen (AID 1159551); further: nearly all actives have a fitted effect of over 35% in size; further: potency means the concentration at half of the fitted maximal effect
# Outline: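 C3RL4 RARE-luciferase cells, 1,000/well, incubated overnight, then dosed with compound plus 1 uM retinol (final). After 6 hr at 37 C, viability read by CellTiter-Glo ATP luminescence following 30 min at room temperature.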
# [10] = qHTS assay to identify small molecule antagonists of the retinoic acid receptor (RAR) signaling pathway (AID 1159552; further: nearly all actives have a fitted effect of over 50% in size; further: potency means the concentration at half of the fitted maximal effect)
# Outline: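 Quantitative HTS in C3RL4 RARE-luciferase reporter cells. Compounds were added with 1 uM (final) retinol; luminescence was read after 6 hr.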
# [11] = qHTS assay to identify small molecule agonists of the retinoic acid receptor (RAR) signaling pathway (AID 1159553); further: potency means the concentration at half of the fitted maximal effect
# Outline: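 C3RL4 RARE-luciferase cells were seeded at 1,000/well and grown overnight at 37 C, then exposed to compounds for 6 hr at 37 C, 5% CO2. Luciferase reagent was added and luminescence was read after 30 min at room temperature.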
# [12] = qHTS assay to identify small molecule agonists of the AP-1 signaling pathway (AID 1159526; calls by dose curve)
# [13] = molecular target: Retinoic acid receptor RXR-alpha (Homo sapiens) (UniProt P19793); test: qHTS assay to identify small molecule agonists of the RXR signaling pathway (AID 1159527; calls by dose curve; further: nearly all actives have a fitted effect of over 35% in size)
# Retinoic acid receptor RXR-alpha (Homo sapiens), sequence (P19793 whole entry, looked up): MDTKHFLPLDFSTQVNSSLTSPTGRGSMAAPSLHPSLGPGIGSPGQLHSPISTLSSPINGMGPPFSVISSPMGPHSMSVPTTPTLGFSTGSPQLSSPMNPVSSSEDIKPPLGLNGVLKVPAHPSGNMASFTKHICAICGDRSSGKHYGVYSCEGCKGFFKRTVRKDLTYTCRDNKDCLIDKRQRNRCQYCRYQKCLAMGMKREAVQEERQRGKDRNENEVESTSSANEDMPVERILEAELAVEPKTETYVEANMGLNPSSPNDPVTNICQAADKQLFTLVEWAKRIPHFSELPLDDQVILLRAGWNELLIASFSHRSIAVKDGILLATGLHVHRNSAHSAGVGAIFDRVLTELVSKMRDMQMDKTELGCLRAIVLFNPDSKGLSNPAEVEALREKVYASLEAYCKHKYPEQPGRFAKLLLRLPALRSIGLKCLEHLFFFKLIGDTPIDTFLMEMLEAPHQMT
# Outline: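 qHTS of the Tox21 10K library in GeneBLAzer RXR-alpha HEK 293T cells carrying a beta-lactamase reporter […]; 16 hr treatment, 9-cis retinoic acid as agonist control, FRET read-out.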
Structure (SMILES),Potency [1],Potency [2],Potency [3],Potency [4],Potency [5],Potency [6],Potency [7],Potency [8],Potency [9],Potency [10],Potency [11],Potency [12],Potency [13]
CCOc1ccc2c(c1)C(C)=CC(C)(C)N2,inactive,inactive,inactive,inactive,inactive,inactive,inactive,inactive,inactive,inactive,54.2 µM (active) and 61.1 µM (active),,
Nc1ccc2cc3ccccc3cc2c1,inactive,inactive,inactive,inactive,,inactive,inactive,,inactive,inactive,5.54 µM (active) and 34.4 µM (active),inactive,
Cc1cc(Cc2cc(C)cc(C(C)(C)C)c2O)c(O)c(C(C)(C)C)c1,9.82 µM (active) and 13.8 µM (active),19.6 µM (active) and 19.5 µM (active),11 µM (active) and 17.4 µM (active),17.5 µM (active) and 21.9 µM (active),21.8 µM (active) and 30.6 µM (active),19.4 µM (active) and 27.3 µM (active),11 µM (active) and 13.8 µM (active),12.4 µM (active) and 21.9 µM (active),54.8 µM (active) and 48.6 µM (active),43.5 µM (active) and 61.1 µM (active),,,
Nc1nc2ccccc2[nH]1,inactive,inactive,inactive,inactive,,,inactive,inactive,inactive,inactive,inactive,,inactive
Oc1c(Cl)cc(Cl)c(Cl)c1Cc1c(O)c(Cl)cc(Cl)c1Cl,24.5 µM (active) and 21.9 µM (active) and 2.66 µM (active),54.8 µM (active) and 27.5 µM (active) and 9.52 µM (active),34.6 µM (active) and 43.6 µM (active),17.3 µM (active) and 49 µM (active),1.53 µM (active) and 1.93 µM (active) and 1.68 µM (active),966 nM (active) and 1.37 µM (active) and 841 nM (active),27.5 µM (active),34.6 µM (active) and 49 µM (active) and 19 µM (active),,24.3 µM (active) and 15 µM (active),inactive,,
O=C(Nc1ccccc1SSc1ccccc1NC(=O)c1ccccc1)c1ccccc1,12.4 µM (active) and 12.3 µM (active),,inactive,inactive,24.3 µM (active),8.68 µM (active) and 17.2 µM (active),inactive,19.6 µM (active) and 21.9 µM (active),inactive,15.4 µM (active),,,
Oc1c(Cl)cc(Cl)cc1Sc1cc(Cl)cc(Cl)c1O,21.9 µM (active) and 44.4 µM (active) and inactive,24.6 µM (active) and 55.9 µM (active) and 43.6 µM (active),55.1 µM (active) and inactive,55.1 µM (active) and 55.9 µM (active) and 49 µM (active),15.4 µM (active) and 21.7 µM (active),,49.1 µM (active) and 49 µM (active) and inactive,49.1 µM (active),inactive,30.7 µM (active) and 27.8 µM (active) and 27.3 µM (active),inactive,,
